In PubChem BioAssay AID2315 (National Center for Advancing Translational Sciences (NCATS), 2010):
Out of some 290,000 compounds screened, about 27,000 (9.3%) were called active. Rule as the data show it: active = inhibition mostly above about 28% (no sharp cut-off); inactive = mostly below about 43%. What follows is part of a selection rich in actives, with near analogues and random picks from the rest.

Assay: A qHTS for Small Molecule Inhibitors of Shiga Toxin; also: 0% is about no effect
Conditions: Vero cells, Shiga toxin protein synthesis inhibition reporter; at 38.7 µM, stronger effect = higher value

| Compound | inhibition |
| --- | --- |
| CCC(=O)Nc1ccc(C(=O)Nc2cccc(OC)c2)cc1 | 108% (active) |
| O=C(c1ccc2c(c1)N(Cc1ccc(F)cc1)C(=O)c1ccccc1S2(=O)=O)N1CCN(c2ccccn2)CC1 | -2.78% (inactive) |
| CCOC(=O)c1ccc(NC(=O)CNC(=O)c2ccco2)cc1 | -21.4% (inactive) |
| Cc1cccc(NC(=S)NC23CN4CN(CN(C4)C2)C3)c1 | -10.3% (inactive) |
| CC1CC(C)CN(S(=O)(=O)c2cccc3nonc23)C1 (stereo unspecified) | -8.46% (inactive) |
| COc1cnc(-c2ccccn2)nc1Oc1ccc(C(C)(C)C)cc1 | 1.11% (inactive) |
| Cc1ccc(C(=O)N(CC(=O)NC2CCCC2)c2ccc(F)cc2)s1 | -7.38% (inactive) |
| COc1ccc(S(=O)(=O)N2CCSCC2)cc1 | -9.94% (inactive) |
| C=C1CCN(C(CC(C)C)C(=O)NCc2cc(OC)c(OC)c(OC)c2)S(=O)(=O)c2ccccc21 (stereo unspecified) | -0.34% (inactive) |
| COc1ccc(-c2cc3ccc(OCc4nn[nH]n4)cc3oc2=O)cc1 | 10.3% (inactive) |
| COCC1CCN(C(=O)c2ccc3oc(Cc4ccccc4)nc3c2)C1 (stereo unspecified) | 42.2% (active) |
| Cc1cccc(N(C)C(=O)c2cc(S(=O)(=O)N3CCCCC3)c[nH]2)c1 | -6.21% (inactive) |
| O=[N+]([O-])c1ccc(N2CCN(c3ccc(F)cc3)CC2)cn1 | 20.3% (inactive) |
| CCN(CC)S(=O)(=O)c1ccc2nc(COC(=O)c3n[nH]c4ccccc34)[nH]c2c1 | -12.2% (inactive) |
| O=C(/C=C/c1ccc(F)cc1)NCCNC(=O)/C=C/c1ccc(F)cc1 | -7.35% (inactive) |
| COc1ccc(C(=S)Nc2ccccc2)cc1 | 62.5% (active) |
| COc1ccc(NC(=O)CCn2ccnc2)c(OC)c1 | -6.3% (inactive) |
| N#Cc1cccc(CN2CCC(=O)N(CCO)CC2)c1 | 2.03% (inactive) |
| O=S1(=O)CCO[C@H]2Cc3ccccc3[C@H]2N1Cc1ccccc1 | -2.08% (inactive) |
| Cc1ccc(SCCN2C(=O)NC(C)(C)C2=O)cc1 | 5.57% (inactive) |
| Cc1ccc(NC(=O)c2cc(-c3ccc(C)o3)nc3ccccc23)nc1 | -4.51% (inactive) |
| Cc1cccc(NC(=S)NCCc2ccc(Cl)cc2)c1C | 41.2% (inactive) |
| COc1ccc(CN2C3CCCC2CC(NC(=O)c2cccc(F)c2)C3)cc1 (stereo unspecified) | 14.6% (inactive) |
| O=C(O)CCCCc1nc2ccccc2s1 | -9.29% (inactive) |

| Compound | inhibition |
| --- | --- |
| Cc1nc(COc2cccc(Cl)c2)sc1C(=O)/C=C/N(C)C | 48.6% (inactive) |
| O=C(NCCc1c[nH]c2ccccc12)c1cc2ccccc2oc1=O | 121% (active) |
| CC(NC(=O)c1cc(-c2ccccc2)on1)c1ccccc1 (stereo unspecified) | 0.984% (inactive) |
| NC(=O)c1ccc(NC(=O)COC(=O)c2c3c(nc4ccccc24)/C(=C\c2ccc4c(c2)OCO4)CCC3)cc1 | 59.8% (active) |
| O=C(CCCN1C(=O)/C(=C/c2cccs2)SC1=S)Nc1ccc(O)cc1 | 42.3% (inactive) |
| N#Cc1c(-c2ccccc2)nc(SCc2cccc(C(F)(F)F)c2)[nH]c1=O | -1.96% (inactive) |
| N#C/C(=C1/CCCN1)c1ccccn1 | -5.25% (inactive) |
| CC(Oc1ccccc1)C(=O)Nc1c2c(nn1-c1ccccc1)CS(=O)C2 (stereo unspecified) | -1.03% (inactive) |
| COc1ccccc1N1CCN(C(=O)CSc2ncnc3c2cnn3-c2ccc(C)c(C)c2)CC1 | 66.7% (active) |
| Cc1cc(C(=O)N/N=C/c2ccc(N3CCOCC3)cc2)c(C)o1 | 46.9% (inactive) |
| O=C(Nc1nc2cc3c(cc2s1)OCCO3)c1cccc(S(=O)(=O)N2CCOCC2)c1 | 53.6% (inactive) |
| Cc1cc2oc(=O)cc(CN3CCN(Cc4ccccc4)CC3)c2cc1C | -3.23% (inactive) |
| Cc1nc2ccc(NC(=O)C(F)(F)F)cc2o1 | -11.6% (inactive) |
| CC1C(=O)Nc2ccc(S(=O)(=O)N3CCN(c4ccccc4F)CC3)cc2NC1=O (stereo unspecified) | -0.75% (inactive) |
| O=C(COC(=O)c1c2c(nc3ccccc13)/C(=C\c1cccs1)CCC2)Nc1ccccc1Cl | 24.9% (inactive) |
| CC(C)(C)c1ccc(CN2C(=O)c3ccccc3S2(=O)=O)cc1 | 32.5% (inactive) |
| CC1CCCCC1NC(=O)CCS(=O)(=O)c1ccc2c(c1)NC(=O)CO2 (stereo unspecified) | 49.7% (inactive) |
| Brc1ccc(-c2noc(-c3ccccc3)n2)o1 | 139% (active) |
| O=C(COc1ccc(Cl)cc1)NCCS(=O)(=O)N1CCN(c2ccc(F)cc2)CC1 | 29% (inactive) |
| COCCCNC(=O)CN1C(=O)CSc2ccc(S(=O)(=O)N3CCOCC3)cc21 | 15.9% (inactive) |
| Cc1ccc(NC(=O)CNCc2ccccn2)cc1S(=O)(=O)N(C)C | 40.8% (inactive) |
| O=C(/C=C/c1ccc(N2CCOCC2)cc1)c1ccccc1 | 68% (active) |
| COc1cccc(NC(=O)CN(C)C(=O)c2ccccc2CCc2ccccc2)c1 | 16.1% (inactive) |
| COc1ccc(C(=O)NC(=S)N2CCNC(=O)C2CC(=O)OC(C)C)cc1 (stereo unspecified) | -13.5% (inactive) |

| Compound | inhibition |
| --- | --- |
| CC(C)(CNC(=O)Cc1ccc(Cl)cc1Cl)N1CCOCC1 | 2.65% (inactive) |
| COC(=O)c1cc(NC(=O)c2ccco2)ccc1N1CCOCC1 | -9.27% (inactive) |
| O=C(NCCCc1ccccc1)C1CCC(=O)N(CCc2ccc(Cl)cc2)C1 (stereo unspecified) | 35.2% (active) |
| Cc1cccc(NC(=O)CSc2nnc(-c3ccco3)o2)c1 | -23.3% (inactive) |
| CC1CCN(C(=O)Cn2cc(C(=O)c3ccco3)c3ccccc32)CC1 | 21.4% (inactive) |
| O=C(Nc1cc(C(F)(F)F)ccc1Cl)c1cc(C2CC2)on1 | -4.26% (inactive) |
| Nc1ncc(-c2cc3ccccc3oc2=O)s1 | 85% (active) |
| C/C(=N\NC(=O)COc1c(C)cccc1C)c1cccs1 | 23.6% (inactive) |
| COc1ccc2c(c1)C(c1cccs1)=NNC(c1cccnc1)=N2 | 39.6% (inactive) |
| CCO[C@@H]1OC(C(=O)NCc2nc3ccccc3[nH]2)=C[C@H](C2CCCCC2)[C@H]1CCCO | -8.66% (inactive) |
| O=S(=O)(Nc1cccc(-n2cnnn2)c1)c1cnc(Cl)c(Cl)c1 | -9.74% (inactive) |
| S=C(NCc1ccc(Cl)cc1)NC1CCCCC1 | -6.42% (inactive) |
| CCCn1nnnc1NCc1ccc(CC)cc1 | -8.65% (inactive) |
| CCN(CC)CCCNC(=O)Cn1cnc2sc(C)c(S(=O)(=O)N3CCN(c4ncccn4)CC3)c2c1=O | -11.2% (inactive) |
| CSc1ccccc1NC(=O)c1ccc2c(c1)CCN2S(C)(=O)=O | 38.2% (active) |
| Cc1ccc(NC(=O)c2sc3nc(N)c(C#N)cc3c2N)cc1 | 63.4% (active) |
| COC(=O)CCC(=O)N1CCCC(CO)(Cc2ccccc2)C1 (stereo unspecified) | 110% (active) |
| COc1ccc(NC(=O)C2CCC(CNS(=O)(=O)c3csc(C(N)=O)c3)CC2)cc1OC (stereo unspecified) | -12.8% (inactive) |
| Cc1ccc(-c2ccnc3[nH]n(-c4ccccc4)c(=O)c23)cc1 | 17.7% (inactive) |
| O=C(CSc1ncccn1)NCCc1ccccc1 | 1.16% (inactive) |
| CCc1cc(C(N)=O)c(NC(=O)c2ccc(OC)cc2)s1 | 33.1% (active) |
| O=C(NCc1ccccc1)C(c1ccccc1)N(C(=O)c1csnn1)c1ccc(F)cc1 (stereo unspecified) | -3.73% (inactive) |
| O=S(=O)(c1ccccc1)c1nc(Cc2ccccc2)oc1N1CCOCC1 | -8% (inactive) |
| COc1ccc(N/C=C(\C2OC(=O)c3ccccc32)[N+](=O)[O-])cc1 (stereo unspecified) | 15.2% (inactive) |

| Compound | inhibition |
| --- | --- |
| O=C(C1=C(O)C(=O)N(CCOCCO)C1c1ccccn1)c1cccs1 (stereo unspecified) | 29.3% (active) |
| Cc1[nH]c2ccccc2c1C(=O)CN1CC(C)CC(C)C1 (stereo unspecified) | -6.33% (inactive) |
| CS(=O)(=O)N1CCN=C1SCc1ccc(F)cc1 | 9.38% (inactive) |
| CC(C)C[C@H](NC(=O)N1CCn2c1nc1ccccc12)C(=O)NC1CC1 | 23.3% (inactive) |
| Cc1cc(C)c(S(=O)(=O)c2cc(F)ccc2C)c(=O)[nH]1 | -5.17% (inactive) |
| O=C(Nc1nc2ccccc2s1)c1ccc2c(c1)OCO2 | 39.2% (active) |
| COc1ccc(S(=O)(=O)N2CCN(c3ccc(F)cc3)CC2)cc1-c1noc(C)n1 | -2.91% (inactive) |
| COc1ccc(CCn2c(=N)c(C(=O)NCC3CCCO3)cc3c(=O)n4cccc(C)c4nc32)cc1OC (stereo unspecified) | 2.54% (inactive) |
| CC(C)NC(=O)COCc1cc(-c2ccc3c(c2)OCO3)on1 | 45.3% (active) |
| CCn1c(/C=N/NC(=O)c2ccc(OC)cc2)nc2ccccc21 | 15% (inactive) |
| COC(=O)c1ccc(NC(=O)CSc2nnc(CNc3ccc(OC)cc3)n2C)cc1 | 24.4% (inactive) |
| Nc1nnc(SCn2nnc3ccccc3c2=O)s1 | 46.5% (active) |
| OC(c1ccc(Cl)cc1)C(CN1CCOCC1)c1ccccc1 (stereo unspecified) | 2.21% (inactive) |
| CC(C)(C)NS(=O)(=O)c1ccc(NC(=O)C2CCCO2)cc1 (stereo unspecified) | -21.4% (inactive) |
| COc1ccccc1CN1CCNC(=O)C1CC(=O)N(C)CC1CCOCC1 (stereo unspecified) | -2.77% (inactive) |
| O=C(NCc1ccccn1)[C@]1(C(F)(F)F)C[C@H](CCc2ccccc2)CCCO1 | -3.98% (inactive) |
| O=C(Nc1nnc(SCc2ccc(Cl)cc2Cl)s1)C1COc2ccccc2O1 (stereo unspecified) | -4.34% (inactive) |
| Cc1ccc(NC(=O)c2ccn(C(=O)Nc3ccccc3)n2)c(C)c1 | 92.2% (active) |
| COc1ccc(NC(=O)CCS(=O)(=O)c2cc3c(cc2Cl)NC(=O)CO3)cc1OC | -4.27% (inactive) |
| CC(C)C(=O)Nc1c(C(=O)c2ccc(F)cc2)oc2ccccc12 | -3.91% (inactive) |
| COc1ccc(CNc2ncnc3ccccc23)cc1 | -14.9% (inactive) |
| Cc1cccc(OCC(=O)Nc2ccc(NC(=O)c3ccco3)c(C)c2)c1 | -4.8% (inactive) |
| O=C(CC(n1cncn1)C(Cl)(Cl)Cl)c1ccc([N+](=O)[O-])cc1 (stereo unspecified) | -7.92% (inactive) |
| Cc1cccc(N2CCN(C(=O)COCc3cc(-c4ccc5c(c4)OCO5)on3)CC2)c1C | -8.35% (inactive) |
